Test [1] in a line: qHTS of pediatric cancer cell lines to identify multiple opportunities for drug repurposing: Primary screen for BT-37 cells (AID 1347094). Note: potency is the fitted concentration of half-maximal effect. A digest of the protocol: (§1)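 Cells seeded at 500-1,000 cells/well in growth media, rested 5 hours at 37 degrees C, 5% CO2, then dosed; MIPE compounds at 11-point (from 0.78 nM) and NPC at 8-point (from 0.59 nM) final concentrations. Viability by CellTiter-Glo luminescence after 48 hours.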

The nature of test [2]: qHTS of pediatric cancer cell lines to identify multiple opportunities for drug repurposing: Primary screen for NB-EBc1 cells (AID 1347095). Note: potency is the fitted concentration of half-maximal effect. The gist of the method: as §1
Test [3] in a line: qHTS of pediatric cancer cell lines to identify multiple opportunities for drug repurposing: Primary screen for U-2 OS cells (AID 1347096). Note: nearly all actives have a fitted effect of over 50% in size. Note: potency is the fitted concentration of half-maximal effect. The gist of the method: (§2)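 Cells (500-1,000/well) rested 5 h, then received compounds for 48 h; metabolically active cells were measured by CellTiter-Glo luminescence. Final concentrations spanned up to 46 µM (MIPE, 11-point) or 0.59 nM-46 µM (NPC, 8-point) in primary screens, 11-point in follow-ups.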

Test [4] can be described thus: qHTS of pediatric cancer cell lines to identify multiple opportunities for drug repurposing: Primary screen for Saos-2 cells (AID 1347097). Note: nearly all actives have a fitted effect of over 40% in size. Note: potency is the fitted concentration of half-maximal effect. A digest of the protocol:
as §1

The nature of test [5]: qHTS of pediatric cancer cell lines to identify multiple opportunities for drug repurposing: Primary screen for SK-N-SH cells (AID 1347098). Note: nearly all actives have a fitted effect of over 65% in size. Note: potency is the fitted concentration of half-maximal effect. A digest of the protocol: as §2
Test [6] in a line: qHTS of pediatric cancer cell lines to identify multiple opportunities for drug repurposing: Primary screen for LAN-5 cells (AID 1347100). Note: potency is the fitted concentration of half-maximal effect. A digest of the protocol: as §2
A short description of test [7]: qHTS of pediatric cancer cell lines to identify multiple opportunities for drug repurposing: Primary screen for BT-12 cells (AID 1347101). Note: nearly all actives have a fitted effect of over 25% in size. Note: potency is the fitted concentration of half-maximal effect. The gist of the method:
as §2

Test [8] in a line: qHTS of pediatric cancer cell lines to identify multiple opportunities for drug repurposing: Primary screen for Rh18 cells (AID 1347102). Note: nearly all actives have a fitted effect of over 65% in size. Note: potency is the fitted concentration of half-maximal effect. A digest of the protocol:
as §2

Test [9] can be described thus: qHTS of pediatric cancer cell lines to identify multiple opportunities for drug repurposing: Primary screen for OHS-50 cells (AID 1347103). Note: nearly all actives have a fitted effect of over 40% in size. Note: potency is the fitted concentration of half-maximal effect. A digest of the protocol:
as §2

Test [10] can be described thus: qHTS of pediatric cancer cell lines to identify multiple opportunities for drug repurposing: Primary screen for MG 63 (6-TG R) cells (AID 1347105). Note: nearly all actives have a fitted effect of over 50% in size. Note: potency is the fitted concentration of half-maximal effect. The gist of the method: as §1
The nature of test [11]: qHTS of pediatric cancer cell lines to identify multiple opportunities for drug repurposing: Primary screen for control Hh wild type fibroblast cells (AID 1347106).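 Note: series mostly up to about 46 µM; a drop in luminescence marks cytotoxicity and a rise apparent proliferation; nearly all actives have a fitted effect of over 55% in size.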 A digest of the protocol: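 Cells (500-1,000/well) in growth media were settled 5 h at 37 degrees C, then given compounds for 48 h. Viability was read as CellTiter-Glo luminescence. Primary runs used MIPE at 11 points (0.78 nM-46 µM) and NPC at 8 points (0.59 nM-46 µM); follow-ups used 11 points.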

Test [12] is described as follows: qHTS of pediatric cancer cell lines to identify multiple opportunities for drug repurposing: Primary screen for Rh30 cells (AID 1347107). Note: nearly all actives have a fitted effect of over 75% in size. Note: potency is the fitted concentration of half-maximal effect. The gist of the method: as §2
The nature of test [13]: qHTS of pediatric cancer cell lines to identify multiple opportunities for drug repurposing: Primary screen for Rh41 cells (AID 1347108). Note: nearly all actives have a fitted effect of over 70% in size. Note: potency is the fitted concentration of half-maximal effect. A digest of the protocol:
as §1

A short description of test [14]: qHTS of pediatric cancer cell lines to identify multiple opportunities for drug repurposing: Primary screen for NB1643 cells (AID 1347099). Note: nearly all actives have a fitted effect of over 50% in size. Note: potency is the fitted concentration of half-maximal effect. The gist of the method:
as §1

A short description of test [15]: qHTS of pediatric cancer cell lines to identify multiple opportunities for drug repurposing: Primary screen for RD cells (AID 1347104). Note: nearly all actives have a fitted effect of over 55% in size. Note: potency is the fitted concentration of half-maximal effect. A digest of the protocol:
as §1

Test [16] can be described thus: qHTS of pediatric cancer cell lines to identify multiple opportunities for drug repurposing: Confirmatory screen for A673 cells (AID 1347110).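 Note: cells exposed to compound for 48 h before the viability read; nearly all actives have a fitted effect of over 65% in size.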 Note: potency is the fitted concentration of half-maximal effect. A digest of the protocol:
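A673 cells seeded at 500-1,000 cells/well, rested 5 h, then dosed; primary MIPE 11-point (0.78 nM to 46 µM), NPC (0.59 nM to 46 µM); confirmatory 11-point. CellTiter-Glo luminescence after 48 h.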

Test [17] is described as follows: qHTS of pediatric cancer cell lines to identify multiple opportunities for drug repurposing: Confirmatory screen for SK-N-MC cells (AID 1347111).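 Note: cells exposed to compound for 48 h before the readout; nearly all actives have a fitted effect of over 70% in size.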 Note: potency is the fitted concentration of half-maximal effect. The gist of the method: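 Seed 500-1,000 cells/well; rest 5 h at 37 degrees C. Pin-transfer compounds, 11-point titration. Incubate 48 h. Add CellTiter-Glo, 15 min RT, read luminescence.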
Test [18] is described as follows: qHTS of pediatric cancer cell lines to identify multiple opportunities for drug repurposing: Confirmatory screen for BT-12 cells (AID 1347112). Note: nearly all actives have a fitted effect of over 55% in size. Note: potency is the fitted concentration of half-maximal effect. A digest of the protocol:
as §2

Test [19] is described as follows: qHTS of pediatric cancer cell lines to identify multiple opportunities for drug repurposing: Confirmatory screen for LAN-5 cells (AID 1347113). Note: nearly all actives have a fitted effect of over 65% in size. Note: potency is the fitted concentration of half-maximal effect. A digest of the protocol: as §2
Test [20] is described as follows: qHTS of pediatric cancer cell lines to identify multiple opportunities for drug repurposing: Confirmatory screen for NB1643 cells (AID 1347109). Note: nearly all actives have a fitted effect of over 45% in size. A digest of the protocol:
as §2

Molecules are shown by their SMILES. Inconclusive results are not listed. Values without a mark were called inactive. Calls of active or inactive are those of the source. Calls come from the whole dose curve; as a rule, active = well fitted curve in the direction sought with a large enough effect; inconclusive = small, poorly fitted or top-dose-only effect, or another doubt; inactive = no such curve, though single readings can be large; an effect the other way counts as inactive or inconclusive. Starred links: 1 amine or outer side, 2 acyl side, 3 side chain; linkers in the order of their positions; H or OH if unused. Positions of bridges follow the written chain, without caps; N, C: chain ends. Non-standard residues stand in square brackets, D forms with d. Residues, ends and D or L forms follow the SMILES beside them. Chains are numbered I, II in the order given. Actinocin(9to1) = Cc1c2oc3c(C)ccc(C(=O)[*:1])c3nc-2c(C(=O)[*:2])c(N)c1=O; NMeV = CN[CH](C(=O)O)C(C)C; Sar = CNCC(=O)O

Regarding `C[C@H](CCC(=O)O)[C@H]1CC[C@H]2[C@@H]3[C@H](O)C[C@@H]4C[C@H](O)CC[C@]4(C)[C@@H]3CC[C@]12C`, the Potency result in test [1], in test [2], in test [3], in [4], in [5] and in test [6] was “inactive” each time. The Potency result in [7], in [8], in test [9], in test [10], in test [11] and in test [12] was “inactive” in each case. The Potency result in test [13] is “inactive”.
`CCCCCCCCCCCCCCCC(=O)OC[C@@H](NC(=O)C(Cl)Cl)[C@H](O)c1ccc([N+](=O)[O-])cc1`: the Potency result in test [1], in [2], in test [3], in test [4], in [14] and in test [8] was “inactive” in each case. Moreover, the Potency result in test [9], in [10], in [11], in [12] and in test [13] was “inactive” in each case.
In the case of `C=CC[C@@H]1C=C(C)C[C@H](C)C[C@H](OC)[C@H]2O[C@@](O)(C(=O)C(=O)N3CCCC[C@H]3C(=O)O[C@H](C(C)=C[C@@H]3CC[C@H](O)[C@H](OC)C3)[C@@H](C)[C@@H](O)CC1=O)[C@@H](C)C[C@@H]2OC`, the Potency in test [1] is 1720 nM (active); in test [4] it was 1870 nM (active); in test [5] it was 6070 nM (active); in test [9], 6110 nM (active). The Potency entry in test [2], in test [3], in test [11] and in test [12] was “inactive” in each case.
`OC[C@@H](O)[C@@H](O)[C@H](O)[C@@H](O)CO`: the Potency result in test [1], in test [2], in test [3], in test [4], in test [14] and in [6] was “inactive” in each case. Further, the Potency result in test [7], in [8], in [15], in test [10], in test [11] and in test [12] was “inactive” throughout. In [13], the Potency result was “inactive”.
Turning to `Cn1cnc(=N)c2[nH]cnc21`, the Potency in test [1] was 1370 nM (active); in test [2] it was 662 nM (active); in test [3], 2350 nM (active); in test [4] it was 743 nM (active); in [14], 166 nM (active); in test [6], 418 nM (active). Further, the Potency was 1530 nM (active) in test [7]; 264 nM (active) in test [8]; 109 nM (active) in test [9]; 935 nM (active) in [15]; 1480 nM (active) in test [10]; 14800 nM (active) in [12]. In addition, the Potency in test [13] is 469 nM (active). For the same compound, the Potency result in [11], in test [16], in test [17], in test [18] and in [19] was “inactive” in each case.
For the compound `O=C(c1ccc(F)cc1)N1CCC[C@H](c2nc(-c3ccc(F)cc3)no2)C1`, the Potency result in [1], in test [2], in [3], in [4], in [14] and in test [6] was “inactive” in each case. The Potency entry in test [7], in [8], in test [9], in test [10], in test [11] and in [13] was “inactive” each time.
Take `N=c1ccn2c(n1)O[C@H]1[C@@H](O)[C@@H](CO)O[C@H]12`: the Potency is 611 nM (active) in [1]; 11800 nM (active) in test [2]; 9350 nM (active) in test [14]; 3320 nM (active) in [6]; 2730 nM (active) in [9]. For the same compound, the Potency entry in test [3], in test [4], in test [8], in test [10] and in test [11] was “inactive” in each case.
With `O=C1CSC(=O)N1C(CCc1ccncc1)COc1ccc(-c2cccc([N+](=O)[O-])c2)cc1` (stereo unspecified), the Potency in test [1] was 15300 nM (active); in [2], 18700 nM (active); in test [5], 4820 nM (active); in test [6] it was 14800 nM (active); in [7] it was 6850 nM (active); in test [9], 4850 nM (active). Besides, the Potency entry in [3], in [4], in test [8] and in test [11] was “inactive” each time.
Consider `CC1(C)[C@H](O[C@H]2O[C@H](C(=O)O)[C@@H](O)[C@H](O)[C@H]2O[C@@H]2O[C@H](C(=O)O)[C@@H](O)[C@H](O)[C@H]2O)CC[C@@]2(C)[C@H]1CC[C@]1(C)[C@H]2C(=O)C=C2[C@H]3C[C@@](C)(C(=O)O)CC[C@]3(C)CC[C@]21C`, for which the Potency result in [1], in test [2], in [3], in test [4], in test [14] and in [6] was “inactive” each time. The Potency result in test [7], in test [8], in [9], in test [15], in [10] and in test [11] was “inactive” each time. Further, the Potency entry in [12] and in test [13] was “inactive” each time.
With `CCOC(=O)[C@H](CCc1ccccc1)N[C@@H](C)C(=O)N1[C@@H](C(=O)O)C[C@H]2CCC[C@@H]21`, the Potency in [1] is 21700 nM (active); in test [2], 18700 nM (active); in test [3], 18700 nM (active); in test [4], 14800 nM (active); in test [14] it was 3320 nM (active); in test [6], 13200 nM (active). The Potency in test [7] is 24300 nM (active); in [9], 19300 nM (active); in [15], 18700 nM (active); in test [10], 18700 nM (active); in [12], 18700 nM (active); in [13], 11800 nM (active). Also, in test [11], the Potency result was “inactive”.
As for `CCc1c(O)cc(O)c(C(=O)c2ccc(OCCN3CCOCC3)c(OC)c2)c1CC(=O)N(CCOC)CCOC`, the Potency was 1090 nM (active) in [1]; 4180 nM (active) in test [2]; 6810 nM (active) in [5]; 935 nM (active) in [14]; 590 nM (active) in test [6]; 1320 nM (active) in test [8]. Moreover, the results for the Potency in test [15] and in test [13] were 526 nM (active) and 1180 nM (active), respectively. The Potency result in test [3] is “inactive”.
Consider `N#Cc1cc(NC(=O)Nc2nnc(-c3ccncc3)s2)ccc1-c1cn[nH]c1`, for which the Potency entry in [1], in test [2], in [3], in [4], in [6] and in [7] was “inactive” throughout. The Potency result in test [9], in test [15], in test [10], in test [11] and in test [12] was “inactive” throughout.
Regarding `Cc1c2oc3c(C)ccc(C(=O)NC4C(=O)NC(C(C)C)C(=O)N5CCCC5C(=O)N(C)CC(=O)N(C)C(C(C)C)C(=O)OC4C)c3nc-2c(C(=O)NC2C(=O)NC(C(C)C)C(=O)N3CCCC3C(=O)N(C)CC(=O)N(C)C(C(C)C)C(=O)OC2C)c(N)c1=O` (stereo unspecified) (I: TVP[Sar][NMeV] / II: TVP[Sar][NMeV]; ester I:1-I:C, II:1-II:C; linker I:N-II:N via Actinocin(9to1); configuration not given here), the Potency is 1 nM (active) in [1]; 1 nM (active) in test [3]; 1 nM (active) in test [4]; 1 nM (active) in [7]; 1870 nM (active) in test [8]; 1 nM (active) in test [9]. Further, the Potency in test [13] was 1 nM (active); in test [16], 14.7 nM (active); in test [17], 7.4 nM (active); in test [18], 29.3 nM (active); in test [19], 2.3 nM (active). Moreover, the Potency entry in test [2], in test [12] and in [20] was “inactive” throughout.

These data come from PubChem BioAssay (NCATS).
